This is a sample that favours compounds with a hit; in the whole collection about 6.6% have one here.
BoNT F protease – BoNT/F light chain protease inhibitors, primary screen, biochemical, flow cytometry, MLPCN library. Botulinum neurotoxin type F light chain protease (Clostridium botulinum). Multiplex microsphere protease cleavage assay. inhibition, % at 10 µM. actives 0.22% (n = 360,000); in the data active = inhibition above about 35%, passing the limit was not always enough; inconclusive = no clear call, values can overlap the other calls; note: plate controls were buffer without enzyme for full effect and enzyme alone for no effect
Autofluor counter – compound fluorescence in toxin protease inhibitor counterscreen | actives 3.1% (n = 360,000) | fluorescence intensity (concentration not given with the values) | compound autofluorescence counterscreen, microsphere flow cytometry; active compounds read high; in the data active = fluorescence intensity above about 16000; inconclusive = no clear call, values can overlap the other calls
BoNT-A LC inh2 – BoNT/A light chain protease inhibitors, primary screen, biochemical, flow cytometry, MLPCN library; multiplex microsphere protease substrate cleavage; inhibition, % at 10 µM; actives 0.17% (n = 360,000); note: plate controls were buffer without enzyme for full effect and enzyme alone for no effect
GDH-TPI counter-1 – GDH-TPI coupling enzyme inhibitors, primary screen, artefact control for M. tuberculosis FBA inhibitor project, biochemical, absorbance, full deck. GDH-TPI coupled enzyme counterscreen, NADH absorbance. inhibition, % at 4.8 µM. actives 1.2% (n = 360,000). AID 588335, 2011; in the data active = inhibition above about 30%;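 note: 0% = DMSO wells and 100% = wells lacking the enzyme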
Mtb FBA inh – Mtb FBA enzyme inhibitors, primary screen, biochemical, fluorescence, strain H37Rv; Fructose-bisphosphate aldolase (Mycobacterium tuberculosis (strain ATCC 25618 / H37Rv)), …; purified M. tuberculosis FBA, fluorescence read-out; inhibition, % at 1 µM; actives 2.3% (n = 360,000); in the data active = inhibition above about 27%;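 note: 0% = vehicle and 100% = reference inhibitor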
Target sequence (P9WQA3 whole entry, looked up): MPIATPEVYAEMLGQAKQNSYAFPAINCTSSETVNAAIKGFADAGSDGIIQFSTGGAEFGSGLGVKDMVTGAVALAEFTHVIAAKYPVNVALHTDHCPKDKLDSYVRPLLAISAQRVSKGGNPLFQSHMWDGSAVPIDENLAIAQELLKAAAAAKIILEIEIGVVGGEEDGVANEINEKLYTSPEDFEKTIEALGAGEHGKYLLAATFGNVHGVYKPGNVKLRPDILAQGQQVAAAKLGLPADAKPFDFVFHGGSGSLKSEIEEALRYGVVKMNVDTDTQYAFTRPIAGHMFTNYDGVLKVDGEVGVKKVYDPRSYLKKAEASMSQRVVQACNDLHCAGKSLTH
Anthrax LF inh2 – Bacillus anthracis LF protease inhibitors, primary screen, biochemical, multiplex microsphere, MLPCN library | AID 588501, 2011 | Lethal factor (Bacillus anthracis), P15917 | actives 0.12% (n = 360,000) | multiplex microsphere protease cleavage assay | inhibition, % at 10 µM; note: plate controls were buffer without enzyme for full effect and enzyme alone for no effect
Mtb FBA inh conf – M. tuberculosis aldolase blockers, biochemical, fluorescence, strain H37Rv, confirmation. shares compounds with Mtb FBA inh. purified M. tuberculosis FBA, fluorescence read-out. inhibition, % at 1 µM. actives 78% (n = 5,600). AID 651616, 2012; in the data active = inhibition above about 27%;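 note: 0% = vehicle wells and 100% = reference inhibitor wells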
GDH-TPI counter-2 – GDH-TPI coupling enzyme inhibitors, artefact control for M. tuberculosis FBA inhibitor project, biochemical, fluorescence, high throughput; shares compounds with Mtb FBA inh; GDH-TPI coupled enzyme counterscreen; inhibition, % at 1 µM; actives 81% (n = 5,600); in the data active = inhibition above about 10%
* = called active by the depositor; ? = inconclusive; . = no result given; + = active, no number. Cut-off read from the data, not from the text of the source, unless noted: active = inhibition above about 30%; inconclusive = no clear call, values can overlap the other calls; inactive = below that.

SMILES	BoNT F protease	Autofluor counter	BoNT-A LC inh2	GDH-TPI counter-1	Mtb FBA inh	Anthrax LF inh2	Mtb FBA inh conf	GDH-TPI counter-2
CCCCCCN1C[C@H](O)[C@@H](n2cc(C3CC3)nn2)C[C@@H]1c1ccccc1	2.6	3907	-0.3	-6.2	0.4	-4.1	.	.
CC1(C)Cc2c(c(-c3ccco3)[nH]c(=O)c2C#N)CS1	1.6	4073	0.2	17.4	29.6*	-3.0	21.9	17.3*
CCN(CC(=O)Nc1c(F)cccc1F)C(=O)CSC(=S)N1CCCC1	-17.7	6227	-1.3	10.2	4.4	-7.7	.	.
COc1cc2cc(C(=O)O)n(C)c2c(OC)c1OC	-12.5	?	-2.0	9.8	58.7*	?	68.0*	61.3*
CCCS(=O)(=O)N1CCc2ccc(NC(=O)C3CCCO3)cc2C1 (centres undefined)	0.7	5332	1.5	-2.1	2.3	-0.5	.	.
CCn1cc(C(=O)N[C@@H](CCSC)C(=O)NCCCN2CCOCC2)c(=O)c2cc3c(cc21)OCO3	1.0	5475	1.6	14.4	11.5	6.3	.	.
COc1cccc(/C=C/C(=O)OCC(=O)NCC2CCCO2)c1OC (centres undefined)	-1.9	2431	-0.1	1.1	-5.5	1.0	.	.
CCCc1cc(=O)oc2cc(C)cc(OCC(=O)NCc3ccccn3)c12	3.0	5496	-0.8	5.6	54.8*	-2.4	28.5*	32.3*
C=CCn1c(O)c(N=NC(=O)OC(C)(C)C)c2ccccc21	0.2	10796	-1.0	4.4	0.0	-1.9	.	.
CCc1cc2c(SCC(=O)N(C)C3CCS(=O)(=O)C3)ncnc2s1 (centres undefined)	2.3	4443	0.4	-14.0	6.7	-1.3	.	.
CC(C)(C)NC(=O)C[C@H]1C[C@H](C(=O)N2CCOCC2)[C@@]2(C)c3[nH]c4cc(-c5ccco5)ccc4c3CCN2C1=O	-3.4	3987	0.2	4.5	31.0*	-3.9	50.0*	45.5*
Cc1cc(C)c2c(N)c(C(=O)c3ccc(Cl)c(Cl)c3)sc2n1	8.0	3449	1.1	-2.2	0.2	-2.1	.	.
COc1cc(S(=O)(=O)N2CCOCC2)ccc1NC(=O)COC(=O)c1cc(OC)c(OC)c(OC)c1	13.0	4256	3.1	4.1	1.1	-1.5	.	.
Cc1noc(C)c1C(=O)N1CCN(c2ccc(OCc3ccccc3)cc2)CC1	1.5	4615	-0.5	12.3	-4.2	-0.1	.	.
CCc1nc(N2CCN(C(C)=O)CC2)c(C#N)c2c1COC(C)(C)C2	1.0	5791	0.2	0.8	36.0*	4.1	3.4	-1.3
O=c1[nH]c2cc3c(cc2cc1CN(Cc1cccnc1)Cc1nnnn1Cc1ccco1)OCCO3	4.4	7366	1.7	17.9	34.1*	0.7	-1.9	0.0
Cc1ccc(CN2CC(C(=O)Nc3cc(C)ccn3)CC2=O)cc1 (centres undefined)	1.3	?	-5.6	-7.4	0.7	-3.9	.	.
CSc1ccc(S(=O)(=O)N(CC(=O)NCc2ccccn2)c2ccc(C)cc2)cc1	20.7	3483	-0.5	-2.7	76.9*	-3.8	180.7*	141.2*
O=c1c2ccccc2nc2n1CCN2Cc1ccc(Cl)cc1	-2.1	8679	0.6	9.9	33.7*	-5.9	191.8*	169.7*
CCC(CO)Nc1ccn2nc(-c3cc(OC)c(OC)c(OC)c3)cc2n1 (centres undefined)	-0.7	2985	0.0	14.3	32.3*	-2.1	-8.9	-6.7
COc1cccc(CC(=O)OCC(=O)NNC(=O)c2ccc(Br)cc2)c1	-2.7	3618	-0.7	5.6	2.5	1.4	.	.
Cn1c2ccccc2c2c(C(=O)NCCCN3CCCC3=O)cn(C3CCCCC3)c(=O)c21	15.2	4558	-0.7	12.0	35.5*	-4.8	98.0*	85.0*
Cc1ccc(C(=O)N2CCCN(c3nc4cc5c(cc4cc3C#N)OCO5)CC2)cc1	-12.1	4269	5.1	10.4	45.5*	-3.1	144.6*	87.8*
COc1ccc(Cn2c(=N)c(C(=O)NCC3CCCO3)cc3c(=O)n4ccccc4nc32)cc1 (centres undefined)	-4.7	4267	0.4	14.7	8.6	-2.2	.	.
O=C(Cc1ccccc1)Nc1cccc(C(=O)O)c1O	-0.6	3472	0.5	4.8	75.7*	0.4	81.5*	49.2*
SMILES	BoNT F protease	Autofluor counter	BoNT-A LC inh2	GDH-TPI counter-1	Mtb FBA inh	Anthrax LF inh2	Mtb FBA inh conf	GDH-TPI counter-2
Cc1ccc(S(=O)(=O)C2(C(=O)N3CCN(c4cc(C)ccc4C)CC3)CC2)cc1	-6.7	5330	0.2	1.2	0.1	-0.9	.	.
CC(NC(=S)Nc1ccc(S(=O)(=O)N2CCOCC2)cc1)C1CC2CCC1C2 (centres undefined)	-2.8	2397	-0.5	-2.6	1.4	-0.5	.	.
COc1ccc(NC(=O)CSc2nc3ccccc3c(=O)n2CCNC(C)=O)cc1	-16.5	12758	-5.5	5.2	4.0	-14.1	.	.
Cn1sc(NC(=O)c2ccc(Cl)cc2)nc1=O	-7.2	9060	0.1	-2.2	0.6	-5.6	.	.
O=C(c1ccco1)N1CCN(c2ccc(F)cc2)CC1	-2.1	2321	-0.2	-3.2	-1.1	-0.5	.	.
Cc1cc(NC(=O)c2cc(-c3cccs3)nc3ccccc23)no1	-7.9	5612	0.3	22.5	71.1*	-7.9	-3.9	-6.8
CCCCCCC(=O)N=Nc1c(O)[nH]c2ccc([N+](=O)[O-])cc12	-7.1	2249	-0.6	2.1	3.4	0.3	.	.
OC(c1ccc2ccccc2n1)c1c(Cl)cccc1Cl (centres undefined)	-1.2	2767	-0.8	10.5	-1.1	4.9	.	.
N#Cc1c(NCCCO)nc(-c2ccccc2)c2c1CCCC2	5.6	4827	0.7	20.6	51.5*	3.6	57.5*	36.3*
COc1ccccc1-n1c(SCc2cc(=O)oc3cc(O)ccc23)nc2ccccc2c1=O	1.5	2598	0.0	7.9	72.0*	0.1	2.5	2.0
